HT1080 IDH1KD tx – kills HT-1080 cells with IDH1 knockdown | Potency, µM (top dose mostly 46.1 µM), for inactives: at the top dose activity, negative = toxicity, actives largely listed as cytotoxic | actives 2% (n = 360,000) | HT-1080 IDH1 knockdown viability, ATP luminescence, 48 h;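 further: potency means the concentration at half of the fitted maximal effect; 0% = DMSO wells and -100% = cell-free medium wells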
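After a 2 h attachment period, IDH1KD HT-1080 cells took pin-transferred compound for 48 h at 37 °C; ATP-based luminescence after 10 min room-temperature reagent incubation reported viability.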
ELG1 repair inh – ELG1-dependent DNA repair inhibition | HEK293T ELG1-luciferase reporter, luminescence, 16 h; DNA damage induced by 5-fluorouridine | Potency, µM (series often up to 46.1 µM), for inactives: top-dose activity change, negative = inhibition, usual class: inhibitors | actives 2.3% (n = 330,000) | AID 504467; further: potency means the concentration at half of the fitted maximal effect; nearly all actives have a fitted effect of over 55% in size
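Luminescence from the luciferase reporter, measured 30 min after ONE-Glo reagent at room temperature, was the read-out. Beforehand, 2,000 cells per well were exposed for 16 hr at 37 °C to 5-fluorouridine together with compound or vehicle.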
DT40 TDP1 no CPT – qHTS for Inhibitors of human tyrosyl-DNA phosphodiesterase 1 (TDP1): qHTS in cells in absence of CPT | Potency, µM (series often up to 46.2 µM), for inactives: top-dose activity change, negative = growth inhibition, actives largely listed as inhibitors | actives 15% (n = 420,000) | DT40 Tdp1-/- hTDP1 cells, no CPT, ATP luminescence, 48 h | AID 686978, 2013; further: potency means the concentration at half of the fitted maximal effect; nearly all actives have a fitted effect of over 55% in size
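Stably hTDP1-transfected Tdp1-null chicken DT40 cells were treated with library compounds minus camptothecin and grown for at least 48 hr at 37 °C, after which cellular ATP was quantified by luminescence.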
IL-1B inflam inh – blocks inflammasome-driven IL-1 beta release. THP-1 LPS/ATP IL-1B secretion, AlphaLISA, 16 h; hits give low values. activity change, % at 57.5 µM. actives 4.7% (n = 360,000). AID 743279; in the data active means activity change below about -50%; inconclusive means mostly about -30% to -49%
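Secreted IL-1B measured by AlphaLISA bead assay after 16 h compound exposure of THP-1 cells; compounds (final up to 57.5 uM) added 1 h before LPS (250 ng/mL) and ATP (1.25 mM) stimulation; lower signal means less secretion.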
HT1080-NT tox – kills 2HG-producing HT-1080-NT fibrosarcoma cells. actives 1.6% (n = 360,000). HT-1080-NT fibrosarcoma viability, CellTiter-Glo ATP luminescence, 48 h. Potency, µM (titrated, usually from 46.1 µM), for inactives: top-dose activity, negative = less viability, usual class: cytotoxic;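 further: NT is the 2HG producing partner of a matched IDH1 knockdown line; potency means the concentration at half of the fitted maximal effect; 0% = DMSO-treated cells and -100% = media-only wells without cells; nearly all actives have a fitted effect of over 55% in size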
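Read-out is CellTiter-Glo luminescence after 10 minutes at room temperature, following 48 hours' compound treatment of HT-1080-NT cells (750 cells/well, RPMI, 5% FBS, 37 degrees C).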
TDP1 cell CPT – DT40-hTDP1 cell growth loss with CPT; Potency, µM (highest dose often 46.2 µM), for inactives: at the highest dose activity change, negative = growth inhibition, usual class: inhibitors; actives 12% (n = 420,000); chicken DT40 Tdp1-/-;hTDP1 cells + 20 nM CPT, ATP luminescence, 48 h; further: potency means the concentration at half of the fitted maximal effect; nearly all actives have a fitted effect of over 55% in size
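Chicken DT40 Tdp1-/- cells stably complemented with human TDP1 were seeded at 400 cells/well in medium containing 20 nM camptothecin, exposed to pin-transferred compounds, and grown at 37 °C for at least 48 hr. Viability was read as ATP luminescence.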
Numbers without * were called inactive; ? = inconclusive; / = no result given; [ ] = remark or other dose. Rows were chosen to be rich in hits. Some 19% of all compounds tested hit in one or more screens of this group. Unless noted, the call rests on the fitted dose curve; in most records, active means well fitted curve in the direction sought with a large enough effect; inconclusive means small, poorly fitted or top-dose-only effect, or another doubt; inactive means no such curve, though single readings can be large; an effect the other way counts as inactive or inconclusive. Unless noted, on the % scale 0 is the no-effect control and ±100 the full control effect.

SMILES	HT1080 IDH1KD tx	ELG1 repair inh	DT40 TDP1 no CPT	IL-1B inflam inh	HT1080-NT tox	TDP1 cell CPT
COc1ccc(-c2c(C#Cc3ccsc3)c3cc(-c4ccc5[nH]ccc5c4)ccc3n2C)cc1	0.8%	6.5%	?	1.5	-2.4%	-23.4%
O=C(O)COc1ccc(NC(=O)c2ccc3c(c2)C(=O)N(CC2CCCO2)C3=O)cc1 (stereo not drawn)	0.8%	/	-2.0%	3.5	13.8%	-2.5%
CCOC(=O)CN1C(=O)CSc2ccc(S(=O)(=O)N3CCCC3)cc21	16.8%	-1.2%	?	-51.8*	23.7%	-13.3%
CC(C)N(C(=O)[C@H]1C[C@H](CC(=O)NCc2cccc(C(F)(F)F)c2)C(=O)N2CCc3c([nH]c4cc(CCC(=O)N(C)C)ccc34)[C@]12C)C(C)C	2.6%	-22.6%	?	-66.9*	-3.5%	?
COc1ccc(-n2c(SCC(=O)N3CCc4ccccc43)nc3c([nH]c4ccccc43)c2=O)cc1	/	/	-23.3%	/	/	?
COc1cccc(C(=O)O/N=C(\N)c2ccncc2)c1OC	7.6%	?	?	-6.7	-1.1%	?
C[C@H](NC(=O)c1ccco1)C(=O)N1CCCC1	21.7%	-6.6%	-2.9%	-8.3	0.6%	-1.1%
COc1ccc(CCNC(=O)C(NC(=O)OCc2ccccc2)C(C)C)cc1OC (stereo not drawn)	-9.5%	-2.7%	-19.3%	-7.6	-4.4%	4.1%
N#CCSc1nc2sc3c(c2c(=O)n1C1CCCCC1)CCCC3	-6.5%	12.7%	23.1µM*	?	-7.3%	?
COc1ccc(S(=O)(=O)N2CCCCCC2)cc1C(=O)N(C)Cc1ccc(F)cc1	-7.5%	-4.4%	?	-25.8	-5.8%	?
CC(=O)C(Sc1ccc2nnc(-c3ccc(C)cc3)n2n1)C(C)=O	-0.8%	-26.5%	20.6µM*	24.4	9.9%	11.6µM*
CCn1ccc2c(OCC(=O)Nc3ccc(C(C)=O)cc3)cccc2c1=O	/	/	9.2µM*	/	/	?
Cc1ccc2nc(SCc3nnc(-c4ccccc4)o3)[nH]c2c1	-2.0%	-7.1%	-23.8%	11.0	-1.1%	4.9%
CC(=O)Nc1cccc(-c2ccnc3c2CC(C)(C(=O)NCc2ccc(N(C)C)cc2)O3)c1 (stereo not drawn)	5.17µM*	/	2.91µM*	9.1	?	3.26µM*
CCOc1ccc(C(C)=O)cc1CSC(=N)N	0.2%	-11.6%	20.6µM*	3.6	-10.1%	?
CC1CCN(C(=O)CSc2nc(-c3ccc(C(C)C)cc3)no2)CC1	/	/	23.1µM*	/	/	20.6µM*
O=C(Cn1ncc2c3ccccc3n(Cc3cccc(Cl)c3)c2c1=O)NC1CCCCCC1	/	/	6.51µM*	/	/	8.2µM*
COc1cc(C(=O)N2CCCCC2c2cc(C(=O)Nc3ccccc3)no2)cc(OC)c1C (stereo not drawn)	?	/	?	?	-18.1%	?
OCC(O)CS (stereo not drawn)	/	/	2.7%	/	/	-16.5%
Cn1c(=O)c2c(n3cnnc13)-c1ccccc1CC21CCCC1	-3.6%	?	14.6µM*	-12.0	-2.0%	?
CCOC(=O)[C@]12CCCC=C1N(Cc1cccc3ccccc13)C(=O)[C@H](CC(=O)NCCCN1CCCC1=O)C2	3.9%	/	?	0.0	10.1%	?
Cc1ccc2nc(SCC(=O)c3c(C)[nH]c4ccccc34)[nH]c2c1	-3.1%	?	18.4µM*	?	-13.1%	23.1µM*
O=C(O)C(Cc1ccc(O)cc1)N1C(=O)c2ccccc2C1=O (stereo not drawn)	-2.3%	-3.2%	3.1%	-9.1	-0.1%	-9.1%
COc1cc(OC)c(C(=O)NC23CC4CC(CC(C4)C2)C3)cc1OC	-7.5%	?	18.4µM*	3.3	-3.9%	?
CC(C)C[C@@H](C)C(=O)N(Cc1ccccc1)c1ccccc1	2.4%	14.7%	?	-8.3	11.0%	?
SMILES	HT1080 IDH1KD tx	ELG1 repair inh	DT40 TDP1 no CPT	IL-1B inflam inh	HT1080-NT tox	TDP1 cell CPT
Cc1nc2ccc(Br)cn2c1NC(C)(C)C	?	-25.4%	-22.9%	15.2	?	-20.5%
Nc1ncc(S(=O)(=O)N2CCN(c3ccccc3)CC2)cn1	/	/	-14.5%	/	/	-25.5%
O=C(CSc1nnc(CNC(=O)c2ccccc2)o1)NCCc1ccccc1	1.8%	4.3%	-12.6%	0.0	1.0%	-0.4%
COCC1CCCN(Cc2ccc3c(c2)CN(C(=O)c2sc(C)nc2C)CCO3)C1 (stereo not drawn)	/	/	-15.5%	/	/	-10.7%[9.04 µM]
O=c1c2c3c(sc2nc(NCCO)n1-c1ccccc1)CCCC3	?	?	11.6µM*	9.0	?	6.51µM*
CC(NC(=O)c1cccs1)C(S)c1ccccc1 (stereo not drawn)	0.8%	-18.1%	?	-1.8	0.7%	?
COc1ccc(C(CNC(=O)c2cc3ccccc3o2)N2CCCC2)cc1 (stereo not drawn)	-2.9%	0.0%	?	-2.2	-0.3%	?
COc1ccc(C(CNC(=O)c2cc(S(=O)(=O)N3CCN(c4ccccc4)CC3)ccc2Cl)N(C)C)cc1 (stereo not drawn)	?	?	18.4µM*	?	?	20.6µM*
CC(Sc1nnc(-c2ccncc2)n1C)C(=O)NCC1CCCO1 (stereo not drawn)	-5.2%	7.2%	-1.8%	18.5	-0.1%	1.8%
S=C(NCc1ccncc1)Nc1ccc(Cl)cc1Cl	-4.7%	16.4µM*	-18.3%	22.2	-2.1%	?
O=C(/C=C/c1ccco1)NC(=S)Nc1ccccc1O	-30.0%	?	18.4µM*	-18.6	-30.0%	?
CN1C(=O)[C@@](O)(CC(=O)c2ccccc2)c2cc(Br)ccc21	-12.1%	/	6.51µM*	60.7	-1.8%	5.8µM*
CCOC(=O)C1(CCOc2ccccc2)CCN(Cc2cccc3c2OCO3)CC1	?	?	14.6µM*	-84.3*	20.6µM*	23.1µM*
COc1ccc(C(=O)N2CCN(c3nc4cc(C)ccc4cc3C#N)CC2)c(OC)c1	-25.1%	?	16.4µM*	-59.1*	-6.4%	16.4µM*
COC(=O)c1[nH]c(=O)c2ccccc2c1O	17.8%	16.2%	0.4%	-1.3	20.0%	2.59µM*
